From PMC5540273 (PLoS ONE, 2017)

Tests used:
Conditions in all cases: concentration: 1 μM, replicates: in singlicate; n = 1
PIP5K1A = test system: PIP5K1A
PIP5K1C = test system: PIP5K1C
PIP5K2B = test system: PIP5K2B
PIP5K2C = test system: T1, PIP5K2C
T1 construct: gene PIP4K2C

PKAC-alpha = test system: T2, PKAC-alpha
T2 construct: gene PRKACA

PKAC-beta = test system: T3, PKAC-beta
T3 construct: gene PRKACB

PKMYT1 = test system: PKMYT1
PKN1 = test system: PKN1
PKN2 = test system: PKN2
PLK1 = test system: PLK1
PLK2 = test system: PLK2
PLK3 = test system: PLK3
PLK4 = test system: PLK4
PRKCD = test system: PRKCD
PRKCE = test system: PRKCE
PRKCH = test system: PRKCH
PRKCI = test system: PRKCI
PRKCQ = test system: PRKCQ
PRKD1 = test system: PRKD1
PRKD2 = test system: PRKD2
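Also: KINOMEscan kinase panel screen.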

| Structure (SMILES) | %Inh (PIP5K1A) | %Inh (PIP5K1C) | %Inh (PIP5K2B) | %Inh (PIP5K2C) | %Inh (PKAC-alpha) | %Inh (PKAC-beta) | %Inh (PKMYT1) | %Inh (PKN1) | %Inh (PKN2) | %Inh (PLK1) | %Inh (PLK2) | %Inh (PLK3) | %Inh (PLK4) | %Inh (PRKCD) | %Inh (PRKCE) | %Inh (PRKCH) | %Inh (PRKCI) | %Inh (PRKCQ) | %Inh (PRKD1) | %Inh (PRKD2) |
| --- | --- | --- | --- | --- | --- | --- | --- | --- | --- | --- | --- | --- | --- | --- | --- | --- | --- | --- | --- | --- |
| CCNc1nccc(-c2c(-c3ccc(F)cc3)ncn2C2CCN(C)CC2)n1 | 0% | 0% | 0% | 0% | 20% | 0% | 0% | 0% | 0% | 0% | 0% | 0% | 0% | 6% | 31% | 0% | 0% | 0% | 40% | 0% |
| COC(=O)Nc1nc2ccc(Oc3ccc(NC(=O)Nc4cc(C(F)(F)F)ccc4F)cc3)cc2[nH]1.Cl [GW654607] | 0% | 30% | 34% | 16% | 0% | 6% | 0% | 39% | 16% | 0% | 0% | 0% | 0% | 4% | 12% | 8% | 21% | 16% | 28% | 3% |
| COc1cc(Nc2ccnc3cc(-c4ccncc4)ccc23)cc(OC)c1OC.Cl [GW494610] | 0% | 36% | 8% | 27% | 0% | 2% | 0% | 0% | 7% | 0% | 0% | 0% | 0% | 13% | 25% | 16% | 0% | 0% | 19% | 24% |
| COc1ccc(NC(=O)c2ccoc2)cc1-c1ccc(C(=O)NCC2CC2)cc1 [GW810437] | 7% | 0% | 0% | 0% | 15% | 15% | 0% | 0% | 0% | 50% | 34% | 28% | 8% | 9% | 41% | 0% | 6% | 0% | 0% | 0% |
| CC(C)c1nc(-c2cccc(NS(=O)(=O)c3c(F)cccc3F)c2)c(-c2ccnc(Nc3ccc(N4CCOCC4)nc3)n2)s1.Cl [GSK1723980] | 0% | 20% | 18% | 85% | 0% | 0% | 0% | 16% | 0% | 0% | 0% | 0% | 100% | 0% | 0% | 2% | 20% | 27% | 93.9% | 99.4% |
| CC(=O)Nc1cn2nc(Oc3cccc(NC(=O)c4cccc(C(F)(F)F)c4)c3)ccc2n1 | 11% | 5% | 0% | 32% | 8% | 52% | 0% | 0% | 23% | 0% | 0% | 0% | 0% | 0% | 0% | 0% | 0% | 0% | 18% | 17% |
| Cn1cc(-c2ccc3c(c2)CCN3C(=O)Cc2cc(F)cc(C(F)(F)F)c2)c2c(N)ncnc21 [GSK2635225] | 27% | 28% | 2% | 15% | 6% | 0% | 0% | 6% | 0% | 8% | 3% | 0% | 0% | 18% | 1% | 0% | 0% | 17% | 0% | 14% |
| CSc1ccc(NC2=C(c3ccc(Cl)cc3)C(=O)NC2=O)cc1 [SB-317658] | 0% | 0% | 43% | 0% | 16% | 16% | 10% | 7% | 9% | 4% | 6% | 0% | 30% | 4% | 0% | 2% | 8% | 0% | 17% | 0% |
| O=C1NC(=O)C(c2ccccc2Cl)=C1Nc1cccc(Cl)c1 [SB-342409] | 11% | 15% | 13% | 5% | 0% | 0% | 27% | 100% | 0% | 0% | 0% | 0% | 0% | 0% | 42% | 0% | 9% | 100% | 0% | 0% |
| CCOc1nccc(-c2c(-c3ccc(F)cc3)ncn2C2CCNCC2)n1 [SB-249175] | 0% | 14% | 0% | 21% | 11% | 25% | 23% | 6% | 18% | 9% | 24% | 23% | 26% | 20% | 5% | 100% | 5% | 10% | 38% | 35% |
| CC(C)c1nc(-c2ccc(F)c(NS(=O)(=O)c3c(F)cccc3F)c2)c(-c2ccnc(Nc3ccc(N4CCOCC4)nc3)n2)s1 [GSK1804250] | 0% | 46% | 9% | 78% | 1% | 0% | 4% | 59% | 12% | 15% | 0% | 0% | 99.8% | 8% | 7% | 21% | 39% | 0% | 93.6% | 99.4% |
| Cn1cc(-c2cnc(N)c3c(-c4ccc5c(c4)CCN5C(=O)Cc4ccccc4)csc23)cn1 [GSK2593074] | 0% | 0% | 1% | 0% | 9% | 0% | 8% | 0% | 7% | 0% | 41% | 16% | 19% | 9% | 0% | 0% | 0% | 0% | 6% | 0% |
| CS(=O)(=O)c1cccc(CNc2nc(Nc3ccc4c(c3)CCC(=O)N4)ncc2C(F)(F)F)c1 | 61% | 58% | 59% | 69% | 0% | 0% | 0% | 49% | 2% | 0% | 29% | 31% | 51% | 4% | 0% | 0% | 13% | 0% | 0% | 0% |
| Fc1cc(Cl)ccc1Nc1ccnc2cc(-c3ccc(CN4CCOCC4)o3)ccc12 [GW560109] | 0% | 44% | 31% | 75% | 8% | 37% | 0% | 100% | 0% | 0% | 0% | 0% | 81% | 0% | 5% | 3% | 22% | 31% | 0% | 2% |
| CC(C)NCC(Cc1ccccc1)NC(=O)c1cc(Br)c(-c2ccnc3[nH]ccc23)s1.Cl.Cl (stereo not shown) [GSK1383281] | 14% | 49% | 17% | 37% | 99.4% | 99% | 0% | 40% | 57% | 0% | 13% | 38% | 90.1% | 84% | 89% | 82% | 19% | 50% | 75% | 71% |
| COc1cccc(NC(=O)NCCNc2ccnc(Nc3ccc(F)cc3)n2)c1 [GSK1379879] | 40% | 63% | 13% | 29% | 0% | 0% | 1% | 12% | 0% | 0% | 0% | 0% | 4% | 0% | 18% | 5% | 20% | 12% | 0% | 0% |
| Cn1cc(-c2ccc3c(c2)CCN3C(=O)Cc2cc(F)cc(F)c2F)c2c(N)ncnc21 [GSK2634140] | 10% | 0% | 13% | 12% | 0% | 4% | 0% | 0% | 0% | 0% | 0% | 0% | 0% | 0% | 0% | 17% | 0% | 20% | 100% | 0% |
| Cc1ccc(NC(=O)c2ccc(Cl)c(Cl)c2)cc1-c1ccc(C(=O)Nc2ccncc2)cc1 [GSK1398460] | 0% | 0% | 0% | 0% | 13% | 7% | 31% | 1% | 15% | 0% | 0% | 0% | 8% | 0% | 10% | 22% | 0% | 15% | 15% | 0% |
| CN(c1ccc(NC(=O)N2CCN(CCCN3CCOCC3)CC2)cc1)c1ccnc(Nc2ccc(CS(C)(=O)=O)cc2)n1.Cl [GW830899] | 0% | 26% | 32% | 55% | 0% | 29% | 25% | 0% | 0% | 3% | 0% | 0% | 39% | 23% | 0% | 0% | 43% | 0% | 0% | 0% |
| CN1CCN(Cc2ccc(NC(=O)Nc3ccc(N(C)c4ccnc(Nc5ccc(CS(C)(=O)=O)cc5)n4)cc3)cc2)CC1.Cl [GW827654] | 74% | 0% | 69% | 78% | 0% | 23% | 10% | 41% | 0% | 7% | 12% | 3% | 90% | 5% | 5% | 0% | 23% | 38% | 23% | 27% |
